Where “and” joins values, the source holds several entries; their conditions need not be identical. Equal entries are not always repeated. Records with an inconclusive call do not appear. Calls of active or inactive are those of the source. Calls follow the shape of the dose curve; as a rule, active = well fitted curve in the direction sought with a large enough effect; inconclusive = small, poorly fitted or top-dose-only effect, or another doubt; inactive = no such curve, though single readings can be large or run the other way.

A short description of this assay: Confirmatory Assay for Inhibitors of Human Galactokinase (GALK): Phenol-HRP redox assay counterscreen for probe SAR. As to conditions: Phenol red-HRP H2O2 redox cycling, absorbance 600 nm. From the text: NIH Molecular Libraries Probe Production Centers Network [MLPCN] NIH Chemical Genomics Center [NCGC] MLPCN Grant: R03 MH085689-01 Assay Submitter (PI): Kent Lai (University of Utah School of Medicine, 50 N Mario Capecchi Drive, Salt Lake City, UT 84132) NCGC Assay Overview: One mM dithiothreitol (DTT) was used as a reducing agent to maintain the galactokinase (GALK) enzyme in its active form in the GALK qHTS screen (AID: 1868). However, it has been shown that in the presence of DTT a number of compounds also undergo redox recyling, generating a significant amount of H2O2 that can oxidize crucial cysteine residues in the enzyme, leading to and a false-positive result. To evaluate and flag redox recycling compounds for compounds re-acquired from the qHTS screen, an endpoint colorimetric assay developed by Johnston et al. was adopted and optimized for a 1536-well plate format. In brief, the assay detects the presence of H2O2 by following the change in absorbance at 600 nm due to oxidation of phenol red (Sigma, cat# 114537) catalyzed by horseradish peroxidase (HRP; Invitrogen). A stop reagent, 1N NaOH was added prior to reading the absorbance. DMSO and different concentrations of hydrogen peroxide (Sigma, cat# 216763) in the GALK buffer were used as negative and positive controls respectively.
NCGC Assay Protocol Summary: Two uL/well of GALK buffer (20mM HEPES pH8.0, 5 mM MgCl2, 60 mM NaCl, 1 mM DTT, 0.01% BSA final concentration) was dispensed into a 1536-well assay plates (Greiner, black clear bottom plates) with Aurora Discovery BioRAPTR Flying Reagent Dispenser (FRD; Beckton-Dickenson). Compound and control solutions (23 nL each) were transferred to the assay plate in their respective wells using Kalypsys pin tool equipped with a 1536-pin tool head and incubated at room temperature for 30 min. Presence of H2O2 produced by redox cycling compounds was detected by adding 2 uL/well phenol red - HRP detection reagent ([…] phenol red in 1x Hanks Balanced Salt Solution, 25 U/mL HRP final concentrations). After 15 min of room temperature incubation, the reaction was stopped by adding 2 uL/well 1N NaOH and incubated for an additional 1 hr at room temperature. The absorbance at 600 nm was measured using the ViewLux plate reader (Perkin Elmer, Waltham, MA) with 6000 light energy, 2 sec exposure, and 2x binning instrument settings.
On the technique in general: The purpose of a counterscreen is to sort out artefacts and off-target activity.
Turning to `CC1(C)CC(=O)C2=C(C1)NC(Nc1nc3ccccc3o1)=NC2c1cccnc1` (stereo unspecified), the max response was -12.6% (inactive). Next, `CC1(C)CC(=O)C2=C(C1)NC(Nc1nc3ccccc3o1)=NC2c1cccc(Cl)c1` (stereo unspecified): -8.98% (inactive); `CCC1CCC2(C1)N=C(Nc1nc3ccccc3o1)NC1=C2C(=O)CCC1` (stereo unspecified): 9.72% (inactive) [middle of 5 runs]; `O=C1CCC2=C1C(c1ccccc1Cl)N=C(Nc1nc3ccccc3o1)N2` (stereo unspecified): 4.53% (inactive). `CC1CCC2(C1)N=C(Nc1nc3ccccc3o1)NC1=C2C(=O)CCC1` (stereo unspecified): the max response was 2.86% (inactive). Regarding `Cc1nc(Nc2nc3ccccc3o2)nc2c1C(=O)CC(C)(C)C2`, the max response is -9.62% (inactive).

In the case of `O=C1CC(c2ccccc2)CC2=C1C1(CCCC1)N=C(Nc1nc3ccccc3o1)N2` (stereo unspecified), the max response is -23.7% (inactive).

Turning to `CC1(C)N=C(Nc2nc3ccccc3o2)NC2=C1C(=O)CCC2`, the max response was -7.6% (inactive). In the case of `O=C1CCCC2=C1C1(CCOCC1)N=C(Nc1nc3ccccc3o1)N2`, the max response was -7.41% (inactive). For `O=C1CCCC2=C1C1(CCCC1)N=C(Nc1nc3ccccc3o1)N2`, the max response was -5.8% (inactive) and 7.13% (inactive). As to `O=C1CCCC2=C1C(c1ccc(Cl)cc1)N=C(Nc1nc3ccccc3o1)N2` (stereo unspecified), the max response was 2.22% (inactive). `O=C1CCCC2=C1C1(CCC1)N=C(Nc1nc3ccccc3o1)N2`: the max response is -2.94% (inactive). As to `COc1cccc(C2N=C(Nc3nc4ccccc4o3)NC3=C2C(=O)CC(C)(C)C3)c1` (stereo unspecified), the max response was -7.9% (inactive).

For the compound `COc1ccccc1C1N=C(Nc2nc3ccccc3o2)NC2=C1C(=O)CC(C)(C)C2` (stereo unspecified), the max response was -7.36% (inactive). For `CC1(C)CC(=O)C2=C(C1)NC(Nc1nc3ccccc3o1)=NC2c1ccccc1Cl` (stereo unspecified), the max response was -4.5% (inactive). For the compound `Cc1ccc2oc(NC3=NC4(CCCC4)C4=C(CCCC4=O)N3)nc2c1`, the max response was -13.5% (inactive).

As to `Cn1c(NC2=NC3(CCCC3)C3=C(CCCC3=O)N2)nc2ccccc21`, the max response is -10.7% (inactive).

As to `O=C1CCCC2=C1C1(CCCC1)N=C(Nc1nc3cc(Cl)ccc3o1)N2`, the max response is -6.87% (inactive). With `O=C1CCCC2=C1C1(CCCC1)N=C(Nc1nc3cc4ccccc4cc3o1)N2`, the max response is -24.7% (inactive). For `CC1(C)CC(=O)C2=C(C1)NC(Nc1nc3ccccc3o1)=NC2c1ccccc1` (stereo unspecified), the max response is 4.41% (inactive). With `O=C1CCCC2=C1C1(CCCCC1)N=C(Nc1nc3ccccc3o1)N2`, the max response is -4.16% (inactive). Next, `O=C1CCC2=C1C1(CCCC1)N=C(Nc1nc3ccccc3o1)N2`: -0.733% (inactive); `O=C1CCCC2=C1C1(CCSC1)N=C(Nc1nc3ccccc3o1)N2` (stereo unspecified): 9.11% (inactive).

Consider `O=C1CCCC2=C1C1(CCCOC1)N=C(Nc1nc3ccccc3o1)N2` (stereo unspecified), for which the max response is 1.73% (inactive). `O=C1CCCC2=C1C1(CCCC1)N=C(Nc1nc3cc(Br)ccc3o1)N2`: the max response was -13.4% (inactive).

For the compound `O=C1CCCC2=C1C1(CCCC1)N=C(Nc1nc3ccccc3n1Cc1ccccc1)N2`, the max response is -7.8% (inactive).

In the case of `O=C1CC(c2ccccc2)CC2=C1C1(CCCCC1)N=C(Nc1nc3ccccc3o1)N2` (stereo unspecified), the max response is -19.3% (inactive). The value for `O=C1CCCC2=C1C1(CCCC1)N=C(Nc1nc3cc(-c4ccccc4)ccc3o1)N2` was -17.5% (inactive). On to `COc1ccc(C2N=C(Nc3nc4ccccc4o3)NC3=C2C(=O)CC(C)(C)C3)cc1` (stereo unspecified), for which the max response is -4.13% (inactive). As to `O=C1CCCC2=C1C(c1ccccc1Cl)N=C(Nc1nc3ccccc3o1)N2` (stereo unspecified), the max response is 1.07% (inactive). Regarding `O=C1CCCC2=C1C1(CCSCC1)N=C(Nc1nc3ccccc3o1)N2`, the max response is 3.32% (inactive).

Turning to `Cc1ccc(C2N=C(Nc3nc4ccccc4o3)NC3=C2C(=O)CC(C)(C)C3)cc1` (stereo unspecified), the max response is 0.33% (inactive).

As for `O=C1CCCC2=C1C1(CCS(=O)(=O)C1)N=C(Nc1nc3ccccc3o1)N2` (stereo unspecified), the max response was 7.09% (inactive). Consider `CC1(C)CC(=O)C2=C(C1)NC(Nc1nc3ccccc3o1)=NC21CCCC1`, for which the max response is -0.364% (inactive). As to `Cc1ccc2nc(NC3=NC4(CCCC4)C4=C(CCCC4=O)N3)oc2c1`, the max response is -9.86% (inactive). For `O=C1CCCC2=C1[C@@]1(CCC(c3ccccc3)C1)N=C(Nc1nc3ccccc3o1)N2` (stereo partly specified), the max response is -22.7% (inactive).

Source of the values: PubChem BioAssay AID2502 (National Center for Advancing Translational Sciences (NCATS), 2010).
